The source made the active and inactive calls. How the source made its calls: active means hit-call score of the fitted dose curve at least 0.9, where 1 is the maximum; inactive means score below 0.9.
Legend:
Settings in all cases: mRNA level, 48 h; actives raise or lower the signal
[1] = read-out: ATP-citrate lyase (ACLY), ACLY (gene 47); test: LTEA_HepaRG_ACLY: Life Technologies and Expression Analysis (LTEA) Assay for ATP-citrate lyase (ACLY) using HepaRG (AID 2283466)
Procedure, shortened: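 qRT-PCR readout of ACLY transcript after 48 h chemical treatment of HepaRG cells; expression normalized to three housekeeping genes. Eight-point half-log series, highest 100 uM, 0.5% DMSO vehicle. Gain or loss fitted against DMSO baseline.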

[2] = read-out: Peroxisomal acyl-coenzyme A oxidase 1 (ACOX1) gene, ACOX1 (gene 51); test: LTEA_HepaRG_ACOX1: Life Technologies and Expression Analysis (LTEA) Assay for Peroxisomal acyl-coenzyme A oxidase 1 (ACOX1) gene using HepaRG (AID 2283467)
Procedure, shortened: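 HepaRG, 48 h chemical exposure, 8-pt half-log series from 100 uM top, 0.5% DMSO vehicle, duplicates. Readout: ACOX1 mRNA by Fluidigm qRT-PCR, housekeeping-normalized; bidirectional fit vs DMSO baseline.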

[3] = read-out: Alkaline Phosphatase, Placental (ALPP) gene, ALPP (gene 250); test: LTEA_HepaRG_ALPP: Life Technologies and Expression Analysis (LTEA) Assay for Alkaline Phosphatase, Placental (ALPP) gene using HepaRG (AID 2283468);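 on AC50: differentiated human HepaRG liver cells in serum-free induction medium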
Procedure, shortened: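 Expression of ALPP was quantified by qRT-PCR against three housekeeping genes in human HepaRG cultures treated for 48 h with an eight-point concentration series up to 100 uM. Activity in either direction was fitted relative to 0.5% DMSO.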

[4] = read-out: Bcl-2 (BAD) gene, BAD (gene 572); test: LTEA_HepaRG_BAD: Life Technologies and Expression Analysis (LTEA) Assay for Bcl-2 (BAD) gene using HepaRG (AID 2283469)
Procedure, shortened: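 HepaRG, 48 h exposure, 8-pt half-log curve from 100 uM in 0.5% DMSO, duplicates. Readout: TaqMan qRT-PCR for BAD mRNA, housekeeping-normalised (ACTB/GAPDH/POLR2A); gain or loss fitted against DMSO baseline.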

[5] = read-out: Bcl-2 (BAX) gene, BAX (gene 581); test: LTEA_HepaRG_BAX: Life Technologies and Expression Analysis (LTEA) Assay for Bcl-2 (BAX) gene using HepaRG (AID 2283470)
Procedure, shortened: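 Human HepaRG cells treated in duplicate for 48 h across eight concentrations (max 100 uM, 0.5% DMSO); BAX expression measured by qRT-PCR.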

[6] = read-out: adenosine kinase (ADK) gene, ADK (gene 132); test: LTEA_HepaRG_ADK: Life Technologies and Expression Analysis (LTEA) Assay for adenosine kinase (ADK) gene using HepaRG (AID 2283471)
Procedure, shortened: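 Read-out is ADK transcript level measured by qRT-PCR and normalised to three housekeeping genes. Cells are human HepaRG, dosed for 48 h at up to 100 uM in 0.5% DMSO. Gain or loss of signal is fitted against DMSO controls.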

[7] = read-out: Alpha-fetoprotein (AFP) gene, AFP (gene 174); test: LTEA_HepaRG_AFP: Life Technologies and Expression Analysis (LTEA) Assay for Alpha-fetoprotein (AFP) gene using HepaRG (AID 2283472)
Procedure, shortened: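 Measures AFP mRNA change in HepaRG after 48 h chemical exposure (8 half-log concentrations, highest 100 uM, 0.5% DMSO). Fold change relative to DMSO, fitted in both directions.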

BCL2L11 (gene 10018) = test: LTEA_HepaRG_BCL2L11: Life Technologies and Expression Analysis (LTEA) Assay for Bcl-2 (BCL2L11) gene using HepaRG (AID 2283473)
Procedure, shortened: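 Cells were plated, cultured 48 h, switched to serum-free induction medium, then dosed in duplicate for 48 h at eight half-log concentrations up to 100 uM. Lysates underwent RNA isolation and TaqMan qRT-PCR; gain or loss versus DMSO was fitted.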

[8] = read-out: Apolipoprotein A-V (APOA5) gene, APOA5 (gene 116519); test: LTEA_HepaRG_APOA5: Life Technologies and Expression Analysis (LTEA) Assay for Apolipoprotein A-V (APOA5) gene using HepaRG (AID 2283474)
Procedure, shortened: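 Human liver HepaRG cells are treated 48 h with test chemicals (100 uM top, half-log dilutions, 0.5% DMSO). APOA5 mRNA induction or loss is measured by qRT-PCR relative to vehicle.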

[9] = read-out: Apoptosis regulator Bcl-2 (Homo sapiens) (UniProt P10415); test: LTEA_HepaRG_BCL2: Life Technologies and Expression Analysis (LTEA) Assay for Bcl-2 gene using HepaRG (AID 2283475)
Procedure, shortened: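 Each chemical was tested in duplicate on HepaRG cultures held in serum-free induction medium for 48 h, highest concentration 100 uM with half-log dilutions. Transcript levels came from multiplexed qRT-PCR, normalised to housekeeping genes; activity was scored in either direction relative to DMSO.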

[10] = read-out: Bcl-2 (BID) gene, BID (gene 637); test: LTEA_HepaRG_BID: Life Technologies and Expression Analysis (LTEA) Assay for Bcl-2 (BID) gene using HepaRG (AID 2283476)
Procedure, shortened: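 Assay used HepaRG hepatic cells treated 48 h in serum-free medium with half-log dilutions from 100 uM. Endpoint: BID mRNA, qRT-PCR, normalized to ACTB/GAPDH/POLR2A.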

Caspase-3 (Homo sapiens) = Caspase-3 (Homo sapiens) (UniProt P42574); test: LTEA_HepaRG_CASP3: Life Technologies and Expression Analysis (LTEA) Assay for cysteine-aspartic acid protease (CASP3) using HepaRG (AID 2283477)
Caspase-3 (Homo sapiens), sequence (P42574 whole entry, looked up): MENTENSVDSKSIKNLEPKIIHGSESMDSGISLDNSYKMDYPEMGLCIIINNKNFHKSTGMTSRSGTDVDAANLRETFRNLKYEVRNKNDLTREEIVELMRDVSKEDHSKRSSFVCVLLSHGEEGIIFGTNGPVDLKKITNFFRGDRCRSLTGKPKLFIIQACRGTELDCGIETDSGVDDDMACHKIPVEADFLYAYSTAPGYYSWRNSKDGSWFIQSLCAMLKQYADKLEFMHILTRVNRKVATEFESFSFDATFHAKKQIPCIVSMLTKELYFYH
Procedure, shortened: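 In HepaRG liver cells dosed for 48 h at up to 100 uM (eight-point, duplicate), CASP3 expression changes are scored by qRT-PCR. Activity is fitted in both directions with 0.5% DMSO as baseline.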

[11] = read-out: Cytochrome P450 (CYP24A1), CYP24A1 (gene 1591); test: LTEA_HepaRG_CYP24A1: Life Technologies and Expression Analysis (LTEA) Assay for Cytochrome P450 (CYP24A1) using HepaRG (AID 2283478)
Procedure, shortened: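 Human liver HepaRG cultures receive each chemical for 48 h across an eight-point half-log series topping at 100 uM in 0.5% DMSO. Induction or suppression of CYP24A1 mRNA is scored relative to vehicle after housekeeping-gene normalization.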

[12] = read-out: Cytochrome P450 (CYP1A2), CYP1A2 (gene 1544); test: LTEA_HepaRG_CYP1A2: Life Technologies and Expression Analysis (LTEA) Assay for Cytochrome P450 (CYP1A2) using HepaRG (AID 2283479)
Procedure, shortened: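 Assesses CYP1A2 mRNA in human HepaRG liver cells after 48 h chemical exposure at up to 100 uM. Values come from qRT-PCR with bidirectional curve fitting relative to DMSO.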

[13] = read-out: cysteine-aspartic acid protease (CASP8), CASP8 (gene 841); test: LTEA_HepaRG_CASP8: Life Technologies and Expression Analysis (LTEA) Assay for cysteine-aspartic acid protease (CASP8) using HepaRG (AID 2283480)
Procedure, shortened: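 qRT-PCR readout of CASP8 mRNA, normalized to three housekeeping genes, after 48 h chemical exposure of HepaRG cells; 8-point half-log series, top 100 uM, 0.5% DMSO vehicle. Bidirectional curve fitting against DMSO baseline.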

[14] = read-out: Cytochrome P450 (CYP2B6), CYP2B6 (gene 1555); test: LTEA_HepaRG_CYP2B6: Life Technologies and Expression Analysis (LTEA) Assay for Cytochrome P450 (CYP2B6) using HepaRG (AID 2283481)
Procedure, shortened: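 Using 48 h treatment of HepaRG cells in serum-free induction medium, concentrations spanned half-log steps from 100 uM in 0.5% DMSO vehicle. CYP2B6 mRNA induction or loss is scored by qRT-PCR against DMSO.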

[15] = read-out: Cytochrome P450 2C19 (Homo sapiens) (UniProt P33261); test: LTEA_HepaRG_CYP2C19: Life Technologies and Expression Analysis (LTEA) Assay for CYP2C19 using HepaRG (AID 2283482)
Procedure, shortened: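 Human HepaRG liver cells received test chemicals for 48 h (highest 100 uM, half-log dilutions in 0.5% DMSO). CYP2C19 mRNA induction or loss is read by multiplexed qRT-PCR and fitted in both directions versus vehicle.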

CYP2C8 (gene 1558) = test: LTEA_HepaRG_CYP2C8: Life Technologies and Expression Analysis (LTEA) Assay for CYP2C8 using HepaRG (AID 2283483)
Procedure, shortened: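 HepaRG (human liver line), 48 h chemical exposure, 8-pt half-log series from 100 uM, 0.5% DMSO vehicle. Readout: CYP2C8 transcript by qRT-PCR, housekeeping-normalized. Bidirectional fit vs DMSO baseline.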

CYP2C9 (gene 1559) = test: LTEA_HepaRG_CYP2C9: Life Technologies and Expression Analysis (LTEA) Assay for CYP2C9 using HepaRG (AID 2283484)
Procedure, shortened: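 HepaRG, 48 h dosing, 8-pt half-log series, top 100 uM, 0.5% DMSO vehicle. Read-out: CYP2C9 transcript by TaqMan qRT-PCR, housekeeping-normalized (ACTB/GAPDH/POLR2A). Gain or loss fitted vs DMSO baseline.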

CYP2E1 (gene 1571) = test: LTEA_HepaRG_CYP2E1: Life Technologies and Expression Analysis (LTEA) Assay for CYP2E1 using HepaRG (AID 2283485)
Procedure, shortened: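 Assay uses 48 h exposure of HepaRG hepatic cells, eight concentrations to 100 uM. Expression of CYP2E1 is quantified by TaqMan qRT-PCR with ACTB, GAPDH and POLR2A normalization; curves fitted in both directions relative to vehicle.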

Measured: AC50

Cytochrome P450 2C19 (Homo sapiens), sequence (P33261 whole entry, looked up): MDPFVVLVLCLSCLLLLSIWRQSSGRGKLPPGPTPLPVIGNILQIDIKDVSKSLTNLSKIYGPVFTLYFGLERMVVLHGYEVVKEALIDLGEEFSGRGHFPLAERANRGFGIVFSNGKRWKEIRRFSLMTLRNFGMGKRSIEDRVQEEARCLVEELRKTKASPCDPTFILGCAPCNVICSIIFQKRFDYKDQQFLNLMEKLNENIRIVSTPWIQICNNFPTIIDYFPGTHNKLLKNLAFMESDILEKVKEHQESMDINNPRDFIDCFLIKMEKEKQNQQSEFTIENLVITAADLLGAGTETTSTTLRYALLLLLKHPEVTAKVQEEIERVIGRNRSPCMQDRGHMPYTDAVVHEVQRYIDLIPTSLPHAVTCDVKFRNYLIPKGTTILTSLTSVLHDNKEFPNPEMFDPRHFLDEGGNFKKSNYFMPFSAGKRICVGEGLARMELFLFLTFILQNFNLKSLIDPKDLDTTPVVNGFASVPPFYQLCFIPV
Apoptosis regulator Bcl-2 (Homo sapiens), sequence (P10415 whole entry, looked up): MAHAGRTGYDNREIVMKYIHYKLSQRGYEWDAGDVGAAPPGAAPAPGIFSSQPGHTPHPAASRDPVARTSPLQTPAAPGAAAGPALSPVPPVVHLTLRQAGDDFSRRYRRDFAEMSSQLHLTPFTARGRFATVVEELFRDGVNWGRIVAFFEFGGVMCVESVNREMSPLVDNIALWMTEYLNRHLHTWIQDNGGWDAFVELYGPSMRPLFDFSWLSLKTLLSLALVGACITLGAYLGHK

CCC(C)(CC)c1cc(NC(=O)c2c(OC)cccc2OC)on1
active: [7] 28.9 µM | [12] 10.3 µM | [14] 3.2 µM | [15] 2.36 µM | CYP2C8 (gene 1558) 3.26 µM | CYP2E1 (gene 1571) 15 µM
inactive: all other assays above

O=C(O)C(F)(F)C(F)(F)C(F)(F)C(F)(F)C(F)(F)C(F)(F)C(F)(F)C(F)(F)F
active: [2] 90.4 µM | [3] 50 µM | [5] 76.3 µM | [7] 78.4 µM | BCL2L11 (gene 10018) 50 µM | [8] 82 µM | [9] 73.6 µM | [12] 83.6 µM | [14] 82.4 µM | [15] 87.1 µM | CYP2C8 (gene 1558) 80 µM | CYP2C9 (gene 1559) 80.5 µM | CYP2E1 (gene 1571) 93.9 µM
inactive: [1] | [4] | [6] | [10] | Caspase-3 (Homo sapiens) | [11] | [13]

Nn1cnnc1
not listed: CYP2C8 (gene 1558)
inactive: all other assays above
